From PubChem BioAssay AID1159580 (chemical genetic matrix, 2015)
Among all 5,500 compounds or so, about 2,000 (36%) were called active. Roughly 18% stayed inconclusive and do not appear here. Rule as the data show it: active = normalized growth mostly below about 0.91 (no sharp cut-off); inconclusive = no clear call, values can overlap the other calls; inactive = mostly above about 0.92. The list shows a part of the results.

Assay: chemical genetic growth profiling, strain panel (AID 1159580);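 also: tested at 20 µM; growth read once vehicle control cultures reached saturation at 30 °C; 1 = growth at the plate median or of vehicle wells; lower values mean less growth of the strain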
Settings: S. cerevisiae deletion strains, growth OD

Measured: normalized growth

CC(C)N(C(=O)CCl)c1ccccc1
active: locus YDR392W, strain spt3, stronger effect = lower value 0.649 | locus YJL129C, strain trk1, stronger effect = lower value 1.23 [resistant]
inactive: locus YAL013W, strain DEP1, stronger effect = lower value 1.03 | locus YAL021C, strain ccr4, stronger effect = lower value 1.03 | locus YAL026C, strain drs2, stronger effect = lower value 1.04 | locus YAL030W, strain snc1, stronger effect = lower value 1.02 | locus YBL061C, strain skt5, stronger effect = lower value 1.01 | locus YBR009C, strain hhf1, stronger effect = lower value 0.949 | locus YBR021W, strain FUR4, stronger effect = lower value 1.07 | locus YBR023C, strain chs3, stronger effect = lower value 1.02 | locus YBR171W, strain sec66, stronger effect = lower value 1.01 | locus YBR229C, strain ROT2, stronger effect = lower value 1.02 | locus YBR231C, strain swc5, stronger effect = lower value 0.991 | locus YBR279W, strain paf1, stronger effect = lower value 0.993 | locus YCL011C, strain gbp2, stronger effect = lower value 1.01 | locus YCL016C, strain dcc1, stronger effect = lower value 1.01 | locus YCL029C, strain bik1, stronger effect = lower value 1.02 | locus YCL061C, strain MRC1, stronger effect = lower value 1.02 | locus YCL069W, strain vba3, stronger effect = lower value 1.01 | locus YCR088W, strain abp1, stronger effect = lower value 1.03 | locus YDL005C, strain med2, stronger effect = lower value 1.04 | locus YDL035C, strain GPR1, stronger effect = lower value 1.04 | locus YDL040C, strain nat1, stronger effect = lower value 1 | locus YDL074C, strain BRE1, stronger effect = lower value 1.05 | locus YDL101C, strain DUN1, stronger effect = lower value 1.02 | locus YDL134C, strain PPH21, stronger effect = lower value 1.02 | locus YDL185W, strain tfp1, stronger effect = lower value 1.02 | locus YDL192W, strain arf1, stronger effect = lower value 1.01 | locus YDR001C, strain nth1, stronger effect = lower value 1.01 | locus YDR069C, strain doa4, stronger effect = lower value 0.979 | locus YDR101C, strain arx1, stronger effect = lower value 1.02 | locus YDR137W, strain rgp1, stronger effect = lower value 1.08 | locus YDR150W, strain NUM1, stronger effect = lower value 1.03 | locus YDR159W, strain sac3, stronger effect = lower value 1.01 | locus YDR162C, strain NBP2, stronger effect = lower value 1.03 | locus YDR195W, strain ref2 0.917 | locus YDR297W, strain sur2, stronger effect = lower value 1.03 | locus YDR318W, strain mcm21, stronger effect = lower value 1.02 | locus YDR334W, strain swr1, stronger effect = lower value 1.01 | locus YDR335W, strain msn5, stronger effect = lower value 1.01 | locus YDR388W, stronger effect = lower value 1.02 | locus YDR502C, strain sam2, stronger effect = lower value 1.02 | locus YEL003W, strain gim4, stronger effect = lower value 1 | locus YEL037C, strain rad23, stronger effect = lower value 1.01 | locus YEL061C, strain CIN8 (second series), stronger effect = lower value 1.01 | locus YEL061C, strain CIN8, stronger effect = lower value 1.02 | locus YER015W, strain faa2, stronger effect = lower value 0.997 | locus YER016W, strain bim1, stronger effect = lower value 1.01 | locus YER110C, stronger effect = lower value 1.03 | locus YER111C, strain swi4, stronger effect = lower value 1.02 | locus YER155C, strain BEM2 (second series), stronger effect = lower value 1.01 | locus YER155C, strain BEM2, stronger effect = lower value 1.03 | locus YER167W, strain BCK2, stronger effect = lower value 1.03 | locus YFR010W, strain ubp6, stronger effect = lower value 0.985 | locus YGL078C, strain dbp3, stronger effect = lower value 1.03 | locus YGL086W, strain mad1, stronger effect = lower value 1.02 | locus YGL167C, strain pmr1, stronger effect = lower value 1.01 | locus YGL173C, strain kem1, stronger effect = lower value 1.03 | locus YGL227W, strain vid30, stronger effect = lower value 1.01 | locus YGL240W, strain doc1, stronger effect = lower value 0.977 | locus YGL248W, strain PDE1, stronger effect = lower value 1.04 | locus YGL253W, strain hxk2, stronger effect = lower value 0.941 | locus YGR078C, strain PAC10, stronger effect = lower value 1.02 | locus YGR135W, strain pre9, stronger effect = lower value 1.01 | locus YGR229C, strain SMI1, stronger effect = lower value 1.05 | locus YGR252W, strain gcn5, stronger effect = lower value 0.958 | locus YHR013C, strain ard1, stronger effect = lower value 0.881 | locus YHR027C, strain rpn1, stronger effect = lower value 1.01 | locus YHR030C, strain SLT2, stronger effect = lower value 1 | locus YHR079C, strain IRE1 (second series), stronger effect = lower value 1.02 | locus YHR094C, strain hxt1, stronger effect = lower value 1.01 | locus YHR129C, strain ARP1, stronger effect = lower value 1.04 | locus YHR142W, strain chs7, stronger effect = lower value 1.01 | locus YHR200W, strain rpn10, stronger effect = lower value 1.02 | locus YIL066C, strain RNR3, stronger effect = lower value 1.01 | locus YIL073C, strain SPO22, stronger effect = lower value 0.961 | locus YIL125W, strain kgd1, stronger effect = lower value 1.03 | locus YIR030C, strain dcg1, stronger effect = lower value 1.02 | locus YJL092W, strain hpr5, stronger effect = lower value 1.03 | locus YJL095W, strain BCK1 (second series), stronger effect = lower value 1.01 | locus YJL095W, strain BCK1, stronger effect = lower value 1.02 | locus YJL115W, strain asf1, stronger effect = lower value 1.03 | locus YJL134W, strain LCB3, stronger effect = lower value 1.03 | locus YJL154C, strain vps35, stronger effect = lower value 1.02 | locus YJL164C, strain tpk1, stronger effect = lower value 0.999 | locus YJL166W, strain qcr8, stronger effect = lower value 0.955 | locus YJL168C, strain set2, stronger effect = lower value 1 | locus YJL187C, strain SWE1 (second series), stronger effect = lower value 1.02 | locus YJL187C, strain SWE1, stronger effect = lower value 1.02
